Drawing on PubChem BioAssay, this text covers z-score and composite z-score for 4 molecules.

The source made the active and inactive calls.

A short description of assay [1]: optical density shifts of acrAB sulA E. coli – strain DRC41, OD650, 48 h, E. coli filamentation inducer project, primary screen (AID 1152).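 Note: E. coli MC1000 strain DRC41 lacking acrAB efflux pump and sulA.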 The conditions noted are these: higher = more signal, called active from +8 up or from −8 down.
Assay [2] is described as follows: probe aLefty1 binding on compound microarray – biochemical, small-molecule microarray, 635/667 nm fluorescence, primary screen (AID 1153).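 Note: score merges spot fluorescence with signal-to-noise ratio from the scanned slide images.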 The following applies: higher = more signal.
A short description of assay [3]: plasmodial surface anion channel blockers, osmotic lysis – cell-based, P. falciparum Indochina, OD700, 1 h, primary screen (AID 1154). The conditions noted are these: P. falciparum Indochina infected RBC osmotic lysis, higher = more signal, called active from +8 up or from −8 down.
Assay [4] is described as follows: plasmodial surface anion channel blockers, osmotic lysis – cell-based, P. falciparum Indochina, OD700, 2 h, primary screen (AID 1155).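 Note: lysis reports solute entry through the parasite surface anion channel PSAC.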 The following applies: P. falciparum Indochina infected erythrocytes, higher = more signal, called active from +8 up or from −8 down.
The nature of assay [5]: changes in parasitized red cell lysis, either direction – P. falciparum Indochina, OD700, 3 h, PSAC antagonist project, primary screen (AID 1156). The following applies: P. falciparum-infected erythrocytes, osmotic lysis, higher = more signal, called active from +8 up or from −8 down.
A short description of assay [6]: plasmodial surface anion channel blockers, osmotic lysis – cell-based, P. falciparum Indochina, OD700, 18 h, primary screen (AID 1157). The following applies: P. falciparum Indochina infected erythrocytes, osmotic lysis OD700, 18 h; higher = more signal, called active from +8 up or from −8 down.
Assay [7] is described as follows: S6 kinase pathway phospho-S6 level changes – cell-based, A549, cytoblot, luminescence, serum-stimulated, primary screen (AID 1158).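 Note: serum-stimulated A549 lung adenocarcinoma cells; signal is phosphorylated S6 detected by cytoblot immunostaining with HRP secondary.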 The following applies: 5 h, higher = more signal.
Assay [8] has as its target NADPH oxidase 2 (Homo sapiens) (UniProt P04839). The experiment in a line: compounds shifting NOX2 Amplex Red fluorescence – cell-based, HEK293-NOX2, PMA-stimulated, NOX inhibitor project, primary screen (AID 1159). Note: test concentration not given here. The conditions noted are these: 45 min, higher = more signal, called active from +8 up or from −8 down.
Assay [9] has as its target NADPH oxidase 4 (Homo sapiens) (UniProt Q9NPH5). The experiment in a line: compounds shifting NOX4 Amplex Red fluorescence – cell-based, HEK293-NOX4, tetracycline-induced, NOX inhibitor project, primary screen (AID 1160). The conditions noted are these: HEK293-NOX4, Amplex Red H2O2 fluorescence, 45 min; higher = more signal, called active from +8 up or from −8 down.
For assay [10], the target named is NADPH oxidase 5 (Homo sapiens) (UniProt Q96PH1). Description: compounds shifting NOX5 Amplex Red fluorescence – cell-based, HEK293-NOX5, NOX inhibitor project, primary screen (AID 1161). The conditions noted are these: HEK293-NOX5, ionomycin, 45 min, higher = more signal.
Sequence of NADPH oxidase 5 (Homo sapiens) (Q96PH1 whole entry, looked up): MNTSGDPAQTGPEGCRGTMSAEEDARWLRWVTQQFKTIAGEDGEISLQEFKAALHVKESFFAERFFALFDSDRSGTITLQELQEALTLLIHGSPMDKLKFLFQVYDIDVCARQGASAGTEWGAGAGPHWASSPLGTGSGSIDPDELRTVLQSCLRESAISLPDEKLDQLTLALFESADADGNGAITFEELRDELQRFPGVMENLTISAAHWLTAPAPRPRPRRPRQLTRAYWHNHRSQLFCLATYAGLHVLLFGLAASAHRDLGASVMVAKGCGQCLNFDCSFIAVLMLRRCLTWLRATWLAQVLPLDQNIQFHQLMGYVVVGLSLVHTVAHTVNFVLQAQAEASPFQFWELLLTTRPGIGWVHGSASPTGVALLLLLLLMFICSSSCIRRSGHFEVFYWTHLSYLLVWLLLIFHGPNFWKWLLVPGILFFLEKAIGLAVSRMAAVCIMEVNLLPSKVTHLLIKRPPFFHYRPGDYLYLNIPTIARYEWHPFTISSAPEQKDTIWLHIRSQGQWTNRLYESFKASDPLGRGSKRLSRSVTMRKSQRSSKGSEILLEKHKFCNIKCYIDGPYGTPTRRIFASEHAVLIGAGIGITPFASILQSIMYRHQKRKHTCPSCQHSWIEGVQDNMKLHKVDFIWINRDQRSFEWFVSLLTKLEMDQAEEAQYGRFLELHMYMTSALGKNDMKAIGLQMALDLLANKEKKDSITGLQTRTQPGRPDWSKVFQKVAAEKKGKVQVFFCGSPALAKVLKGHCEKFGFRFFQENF
The nature of assay [11]: compound effects on lung adenocarcinoma cell viability – A549, calcein-AM fluorescence, 48 h, basal, profiling panel (AID 1162). Note: test concentration not given here. The conditions noted are these: higher = more signal.
A short description of assay [12]: compound effects on differentiated 3T3-L1 adipocyte viability – cell-based, 3T3-L1 adipocytes, calcein-AM fluorescence, 48 h, basal, profiling panel (AID 1163). Note: test concentration not given here. The following applies: 3T3-L1 adipocytes viability, higher = more signal.
Assay [13] can be described thus: compound effects on hepatocellular carcinoma cell viability – HepG2, calcein-AM fluorescence, 48 h, basal, profiling panel (AID 1164). Note: test concentration not given here. The conditions noted are these: higher = more signal.
Assay [14] in a line: compound effects on multiple myeloma cell viability – MM1S, calcein-AM fluorescence, 48 h, basal, profiling panel (AID 1165). Note: test concentration not given here. The conditions noted are these: higher = more signal.
A short description of assay [15]: calcein-AM signal in unstimulated myeloma cells – cell-based, calcein-AM fluorescence, 48 h, PK04 Diversity Set, profiling panel (AID 1166).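 Note: cells grown under basal conditions without added stimulus; test concentration not given here.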 The conditions noted are these: RPMI8226 myeloma viability, higher = more signal.
A short description of assay [16]: JC-1 mitochondrial signal, unstimulated HepG2 cells – cell-based, JC-1 fluorescence, 24 h, 100 nL compound, profiling panel (AID 1167). Note: test concentration not given here. The following applies: HepG2 mitochondrial potential, higher = more signal.
The nature of assay [17]: JC-1 mitochondrial signal, unstimulated adipocytes – cell-based, JC-1 fluorescence, 3T3-L1 adipocytes, 24 h, 100 nL compound, profiling panel (AID 1168). Note: test concentration not given here. The following applies: JC-1 mitochondrial fluorescence, higher = more signal, called active from +8 up or from −8 down.
The nature of assay [18]: JC-1 mitochondrial signal, unstimulated myeloma cells – cell-based, JC-1 fluorescence, RPMI8226, 24 h, 100 nL compound, profiling panel (AID 1169). Note: test concentration not given here. The following applies: JC-1 mitochondrial potential fluorescence, higher = more signal.
Assay [19] in a line: JC-1 mitochondrial signal, unstimulated MM1S myeloma – cell-based, JC-1 fluorescence, 24 h, 100 nL compound, profiling panel (AID 1170). Note: test concentration not given here. The following applies: MM1S mitochondrial potential, higher = more signal.
Assay [20] in a line: resazurin metabolic signal in A549 cells – cell-based, resazurin fluorescence, 24 h, PK04 Diversity Set, profiling panel (AID 1171). Note: test concentration not given here. The conditions noted are these: A549 viability, higher = more signal, called active from +8 up or from −8 down. On the technique in general: The colour change of resazurin is a common sign of viable cells or microbes.

Sequence of NADPH oxidase 2 (Homo sapiens) (P04839 whole entry, looked up): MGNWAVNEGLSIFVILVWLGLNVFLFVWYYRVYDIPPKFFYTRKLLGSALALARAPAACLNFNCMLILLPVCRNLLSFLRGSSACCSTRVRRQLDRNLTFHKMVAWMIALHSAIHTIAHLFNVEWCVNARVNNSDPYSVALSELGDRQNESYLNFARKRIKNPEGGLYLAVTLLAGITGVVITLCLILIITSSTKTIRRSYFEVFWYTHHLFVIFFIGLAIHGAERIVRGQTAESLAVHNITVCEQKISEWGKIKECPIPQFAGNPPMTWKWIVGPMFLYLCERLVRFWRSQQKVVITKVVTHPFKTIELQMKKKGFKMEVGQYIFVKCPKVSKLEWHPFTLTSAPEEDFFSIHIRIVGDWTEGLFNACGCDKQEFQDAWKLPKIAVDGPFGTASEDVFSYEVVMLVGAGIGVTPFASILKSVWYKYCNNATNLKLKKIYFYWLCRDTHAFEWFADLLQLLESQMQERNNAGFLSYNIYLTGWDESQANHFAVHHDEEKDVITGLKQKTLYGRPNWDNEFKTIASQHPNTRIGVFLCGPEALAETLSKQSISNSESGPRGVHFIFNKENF
Sequence of NADPH oxidase 4 (Homo sapiens) (Q9NPH5 whole entry, looked up): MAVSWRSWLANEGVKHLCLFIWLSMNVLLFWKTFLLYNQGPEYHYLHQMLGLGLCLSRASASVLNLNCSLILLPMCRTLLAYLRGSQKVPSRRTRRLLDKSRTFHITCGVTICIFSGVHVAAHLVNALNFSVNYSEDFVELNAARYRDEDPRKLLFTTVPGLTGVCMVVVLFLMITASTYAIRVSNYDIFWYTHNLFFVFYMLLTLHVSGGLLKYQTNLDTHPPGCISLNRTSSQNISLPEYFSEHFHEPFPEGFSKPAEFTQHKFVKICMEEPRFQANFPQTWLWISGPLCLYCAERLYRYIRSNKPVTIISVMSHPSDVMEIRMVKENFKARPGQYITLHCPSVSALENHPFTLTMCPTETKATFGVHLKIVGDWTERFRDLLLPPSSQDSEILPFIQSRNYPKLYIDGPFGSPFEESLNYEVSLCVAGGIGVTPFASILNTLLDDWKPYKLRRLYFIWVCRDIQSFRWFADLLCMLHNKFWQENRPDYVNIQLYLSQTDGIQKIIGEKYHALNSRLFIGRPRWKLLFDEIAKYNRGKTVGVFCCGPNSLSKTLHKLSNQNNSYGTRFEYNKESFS

Take `[N-]=[N+]=Nc1ccccc1C[C@]1(C(=O)O)N=C(c2ccc(OCCCO)cc2)O[C@H]1c1ccccc1N=[N+]=[N-]`: the z-score is 0.476 (inactive) in [1]; 30.8 (active) in assay [3]; 27.6 (active) in assay [4]; 2.88 (inactive) in assay [5]; 4.45 (inactive) in assay [6]; -0.0428 in [7]. Moreover, the z-score is -2.72 (inactive) in assay [8]; 0.551 (inactive) in assay [9]; -2.15 in assay [10]; -0.35 in [11]; 0.22 in [12]; 0.0698 in assay [13]. Besides, the z-score in [14] was -2.38; in assay [15], -1.43; in assay [16], -0.914; in [17], -0.424 (inactive); in assay [18], -0.739; in assay [19], 0.51. Further, the z-score in assay [20] was -0.371 (inactive). Also, in assay [2], the composite z-score came to 0.612.
As to `CC(C)CNC(=O)[C@@]1(C)c2ccccc2C(=O)N(Cc2cc(C(F)(F)F)cc(C(F)(F)F)c2)[C@H]1c1ccc(CO)cc1`, the z-score is 0.516 (inactive) in [1]; 7.12 (inactive) in [3]; 1.13 (inactive) in assay [4]; 2.06 (inactive) in assay [5]; 0.428 (inactive) in assay [6]; -0.404 in assay [7]. In addition, the z-score in [8] was -0.766 (inactive); in assay [9] it was 0.596 (inactive); in assay [10], 0.821; in [11], 0.18; in [12], -0.698; in [13] it was 1.2. Further, the z-score is -0.236 in assay [14]; 0.208 in assay [15]; 2.16 in assay [16]; 0.103 (inactive) in [17]; 0.465 in assay [18]; -0.939 in [19]. Also, in assay [20], the z-score was -0.428 (inactive). Also, the composite z-score in [2] is -0.101.
Turning to `COCC(=C=CC[C@H](O)c1cccc(OCCO)c1)C[C@H](O)COCc1ccccc1`, the z-score in assay [1] is -0.0371 (inactive); in [3], 9.2 (active); in [4], 1.07 (inactive); in assay [5], 0.307 (inactive); in [6] it was 0.404 (inactive); in assay [7], -0.234. Further, the z-score was -0.436 (inactive) in assay [8]; -0.797 (inactive) in assay [9]; -1.39 in [10]; 0.276 in assay [11]; -0.48 in assay [12]; 0.0978 in assay [13]. For the same molecule, the z-score in [14] is 0.103; in [15], -0.557; in assay [16] it was -0.487; in [17], -0.3 (inactive); in [18], 0.191; in [19] it was -0.701. Further, the z-score in assay [20] was -0.359 (inactive). In assay [2], the composite z-score was found to be 0.213.
As to `CCOC(=O)C1=CCC(c2ccco2)N(S(=O)(=O)c2ccc(C)cc2)C1` (stereo not given), the z-score was 0.323 (inactive) in assay [1]; 9.57 (active) in [3]; 1.24 (inactive) in assay [4]; 0.252 (inactive) in assay [5]; 0.731 (inactive) in assay [6]; 0.406 in assay [7]. Moreover, the z-score in [8] is -0.176 (inactive); in assay [9], -1.26 (inactive); in assay [10], 0.758; in assay [11], -0.373; in [12] it was 0.279; in assay [13], 0.34. The z-score was -2.93 in assay [14]; -1.64 in [15]; -0.843 in [16]; -1.32 (inactive) in [17]; 0.733 in assay [18]; -2.11 in assay [19]. The z-score in [20] was 0.326 (inactive). Further, the composite z-score in [2] came out at 0.247.
